Data on 34 compounds can be found in ChEMBL document CHEMBL1201862, “PubChem BioAssay data set” (2004).

Molecules are shown by their SMILES. Only a part of the results of these assays is listed, not drawn at random. A value given as a limit tells only on which side of the number the result lay.

This assay concerns the target T1, Protein RecA (Mycobacterium tuberculosis) (UniProt P9WHJ3).
T1 sequence (whole entry): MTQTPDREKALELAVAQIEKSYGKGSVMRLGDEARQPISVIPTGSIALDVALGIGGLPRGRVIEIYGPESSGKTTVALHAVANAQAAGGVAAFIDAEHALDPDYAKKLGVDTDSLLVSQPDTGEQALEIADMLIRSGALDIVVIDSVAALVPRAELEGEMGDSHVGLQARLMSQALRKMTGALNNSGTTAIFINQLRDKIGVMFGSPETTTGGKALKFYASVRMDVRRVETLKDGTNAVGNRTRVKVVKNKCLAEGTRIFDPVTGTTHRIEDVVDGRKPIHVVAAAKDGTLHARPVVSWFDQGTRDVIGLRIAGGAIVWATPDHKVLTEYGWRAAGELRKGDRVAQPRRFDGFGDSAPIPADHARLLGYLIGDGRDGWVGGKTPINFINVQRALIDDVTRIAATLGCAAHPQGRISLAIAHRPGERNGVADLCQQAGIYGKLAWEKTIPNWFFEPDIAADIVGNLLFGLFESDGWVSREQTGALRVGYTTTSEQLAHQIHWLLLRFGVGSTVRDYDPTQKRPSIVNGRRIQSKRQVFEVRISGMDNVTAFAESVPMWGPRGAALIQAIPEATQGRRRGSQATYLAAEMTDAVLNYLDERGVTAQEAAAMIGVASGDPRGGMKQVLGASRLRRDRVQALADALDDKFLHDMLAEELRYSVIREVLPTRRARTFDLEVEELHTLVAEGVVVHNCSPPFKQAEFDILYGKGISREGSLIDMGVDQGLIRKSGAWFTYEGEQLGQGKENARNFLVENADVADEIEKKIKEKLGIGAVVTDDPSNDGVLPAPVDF
Nature of the assay: M. tuberculosis H37Rv growth inhibition, dose response, strain H37Rv (AID 489010).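 Further: whole Mycobacterium tuberculosis cells grown in culture and not purified RecA protein.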 It is filed as functional.
In the case of `Cc1nc2c(=O)n(C)c(=O)nc-2n(C)n1`, the IC90 was 4.19 µM (active).

For the compound `O=C(NC(N=C(S)Nc1ccc(Cl)cc1Cl)C(Cl)(Cl)Cl)c1cccc([N+](=O)[O-])c1` (centres undefined), the concentration for an effect of 90% (IC90) is 15.2 µM (active).

Turning to `Cn1nc(-c2ccccn2)nc2c(=O)n(C)c(=O)nc1-2`, the concentration for an effect of 90% (IC90) was 22.3 µM (active).

For `C/C(=N\NC(=O)c1ccncc1)c1cc2ccccc2oc1=O`, the 90% effect concentration (IC90) was 0.43 µM (active).

As to `Cc1ccc(C(=O)Oc2ccc([N+](=O)[O-])cc2)cc1S(=O)(=O)N1CCCCCC1`, the 90% effect concentration (IC90) is > 100 µM (active).

As for `Cc1[nH]n(-c2ccccc2)c(=O)c1C(c1cccc([N+](=O)[O-])c1)c1c(C)[nH]n(-c2ccccc2)c1=O`, the concentration for an effect of 90% (IC90) is > 100 µM (active).

As for `COc1ccc(N(C(=O)CCl)C(C(=O)NCCc2ccccc2)c2cccs2)cc1` (centres undefined), the 90% effect concentration (IC90) is 22.9 µM (active).

For `COc1ccc2nc(C)cc(Sc3nc4ccccc4s3)c2c1`, the IC90 is > 100 µM (active).

As for `COc1cc(NCCCCCCCN)c2ncccc2c1`, the concentration for an effect of 90% (IC90) was 57.8 µM (active).

`Cc1ccc(C)c(Sc2ccc(NC(=O)CCl)cc2)c1`: the IC90 is > 100 µM (active).

Take `O=C(OCn1ncc(Cl)c(Cl)c1=O)c1ccccc1Cl`: the concentration for an effect of 90% (IC90) is > 100 µM (active).

Consider `Cc1ccc(Sc2ccc(NC(=O)CCl)cc2)cc1C`, for which the 90% effect concentration (IC90) is 52.4 µM (active).

Regarding `CCN(CC)CCNC(=O)c1ccc2c(c1NCCO)C(=O)c1ccccc1C2=O`, the concentration for an effect of 90% (IC90) is > 100 µM (active).

As for `Cc1ccc(N(C(=O)CCl)C(C(=O)NC2CCCCC2)c2cccnc2)cc1C` (centres undefined), the IC90 was 30.1 µM (active).

For the compound `CC(CCc1ccccc1)NC(=O)COC(=O)c1cc(NS(=O)(=O)c2ccc(Cl)c([N+](=O)[O-])c2)ccc1O` (centres undefined), the concentration for an effect of 90% (IC90) is > 100 µM (active).

On to `O=C(Cc1ccccc1)c1c[nH]c(C(=O)C(Cl)(Cl)Cl)c1`, for which the IC90 was > 100 µM (active).

With `COC(=O)c1sc(-c2ccc(Cl)cc2)cc1NC(=O)/C=C/C(=O)O`, the 90% effect concentration (IC90) is > 100 µM (active).

Take `Cc1cc(Br)c2c(c1)/C(=C/C(=O)c1cccs1)C(=O)N2`: the IC90 is > 100 µM (active).

Regarding `CC(C)c1nnc(NC(=O)c2nc(S(=O)(=O)Cc3ccc(F)cc3)ncc2Cl)s1`, the 90% effect concentration (IC90) was > 100 µM (active).

`Fc1ccc(Oc2nc(-c3ccccc3)nnc2C(F)(F)F)cc1`: the IC90 is > 100 µM (active).

Turning to `COC(=O)c1sc(-c2ccc(C(C)(C)C)cc2)cc1NC(=O)/C=C/C(=O)O`, the IC90 is 42.7 µM (active).

Regarding `Cc1oc2c(c1C(=O)N1CCOCC1)C(=O)c1ccccc1C2=O`, the IC90 was 35.2 µM (active).

Consider `COc1cc2c(cc1OC)C(c1cc(Br)ccc1F)N(C(=O)CCl)CC2` (centres undefined), for which the IC90 is 12.1 µM (active).

Regarding `Cc1ccc2c(c1)c1c3n2CCN(C(=O)CCl)C3CCC1` (centres undefined), the IC90 was 8.43 µM (active).

Take `Cc1oc2c(c1C(=O)NCc1cccnc1)C(=O)c1ccccc1C2=O`: the IC90 was < 0.2 µM (active).

For `C=CCOc1ccccc1CN(C(=O)CCl)c1ccc2c(c1)OCO2`, the IC90 was 8.42 µM (active).

As for `COC(=O)c1c(C)oc2ccc(N(C(=O)c3ccncc3)S(=O)(=O)c3ccc4ccccc4c3)cc12`, the IC90 is > 100 µM (active).

As for `CC1=NNC(=O)C1Cc1c(Cl)cccc1Cl` (centres undefined), the concentration for an effect of 90% (IC90) was > 100 µM (active).

As for `COc1ccc(C(=O)c2c(C(F)(F)F)oc3c2C(=O)c2ccccc2C3=O)cc1OC`, the 90% effect concentration (IC90) is 13.8 µM (active).

For the compound `CCC(C)[C@@H](NC(=O)OC(C)(C)C)c1nnc(S(=O)(=O)Cc2cccc(C)c2)o1` (some centres undefined), the IC90 was > 100 µM (active).

`Cc1nn(-c2ccccc2)c(Cl)c1CN(C(=O)CCl)c1ccc(Cl)cc1`: the IC90 is 8.54 µM (active).

For `Cn1nc(-c2ccc(Cl)cc2)nc2c(=O)n(C)c(=O)nc1-2`, the concentration for an effect of 90% (IC90) is 20 µM (active).

Regarding `COc1cc2c(cc1OC)-c1c(OC)c(OC)cc3c1C(C2)N(C)CC3` (centres undefined), the IC90 is 40.2 µM (active).

Take `CSc1nnc(NC(=O)c2nc(S(=O)(=O)Cc3cccc(C)c3)ncc2Cl)s1`: the IC90 was 44.7 µM (active).

Usually IC90 stands for the point of the concentration-response curve where the effect stands at 90%.
